Measurements reported in PubChem BioAssay (Tox21).
Results filed as inconclusive are left out. Where a call stands in place of a potency, no number is given. More than one record can exist for a structure, and the calls need not agree. Active and inactive are the calls of the source. The call rests on the fitted dose curve.

target: Muscarinic acetylcholine receptor M1 (Homo sapiens) (UniProt P11229); experiment: Cholinergic receptor muscarinic 1 (CHRM1) small molecule antagonists, cell-based qHTS assay (AID 1963588); conditions: CHRM1-CHO antagonist mode, calcium flux fluorescence; series mostly up to 61.5 µM; further: nearly all actives have a fitted effect of over 40% in size; further: potency means the concentration at half of the fitted maximal effect
Sequence (P11229 whole entry, looked up): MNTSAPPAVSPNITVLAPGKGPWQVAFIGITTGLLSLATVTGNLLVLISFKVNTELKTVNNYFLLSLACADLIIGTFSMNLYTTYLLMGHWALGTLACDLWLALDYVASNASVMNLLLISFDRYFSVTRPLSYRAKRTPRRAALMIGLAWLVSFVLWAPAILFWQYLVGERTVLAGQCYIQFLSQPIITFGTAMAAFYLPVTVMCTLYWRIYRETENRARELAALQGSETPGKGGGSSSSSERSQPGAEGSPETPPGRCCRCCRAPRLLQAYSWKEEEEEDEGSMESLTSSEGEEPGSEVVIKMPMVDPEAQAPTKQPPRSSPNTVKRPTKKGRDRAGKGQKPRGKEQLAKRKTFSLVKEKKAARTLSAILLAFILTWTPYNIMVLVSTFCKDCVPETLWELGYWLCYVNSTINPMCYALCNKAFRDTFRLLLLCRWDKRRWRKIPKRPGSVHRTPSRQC
Method in brief: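 Compounds were tested at 15 concentrations in three independent runs. Dye-loaded CHRM1-CHO cells were exposed 5 min at room temperature before stimulation by acetylcholine added at 50nM. Intracellular calcium was read kinetically on FDSS for 3 min.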

SMILES	Potency
CO[Si](CCCNCCNCCN)(OC)OC	inactive
CC(=O)c1ccc2c(c1)CCCC2	inactive
Nc1c2ccccc2nc2ccccc12	14.7 µM (active) and inactive
NC(=O)c1cccc([N+](=O)[O-])c1	inactive
CCOc1cc(NC(C)=O)ccc1C(=O)OC	inactive
CCCC(O)C(O)CO (stereo not given)	inactive
O=C(O)c1ccc(O)cc1O	inactive
C[Si](C)(C)Cl	inactive
COC(=O)c1c(Cl)c(Cl)c(C(=O)OC)c(Cl)c1Cl	inactive
Cc1ccc2n[nH]nc2c1	inactive
CCCOC(=O)C(C)O (stereo not given)	inactive

target: Muscarinic acetylcholine receptor M1 (Homo sapiens) (UniProt P11229); experiment: Cholinergic receptor muscarinic 1 (CHRM1) small molecule agonists, cell-based qHTS assay (AID 1963589); conditions: CHRM1-CHO cells, agonist mode, calcium flux fluorescence; series mostly up to 76.8 µM; further: nearly all actives have a fitted effect of over 35% in size
Method in brief: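 Calcium flux read-out: kinetic fluorescence at 1 sec intervals after pin-tool compound addition to dye-loaded CHRM1-CHO cells (human M1). Agonist mode; 15 concentrations tested in triplicate independent runs.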

SMILES	Potency	activation
OCCOc1ccc(OCCO)cc1	inactive	
N#CCC(=O)O	inactive	
Nc1ncnc2c1ncn2[C@@H]1O[C@H](COP(=O)(O)O)[C@@H](O)[C@H]1O	inactive	
CCc1ccc(C)nc1	inactive	
CN(C)c1ccc(/C=C/c2ccc([N+](=O)[O-])cc2)cc1		0.732% [at 6.97 µM] (inactive)
C/C=C(\C)C(=O)OC/C=C(\C)CCC=C(C)C	inactive	
CC(=O)/C=C/C1C(C)=CCC(C)C1(C)C (stereo not given)	inactive	
Cc1cccc(C)c1NC(=O)CC12CCCN1CCC2	inactive	
CC(=O)N1CCN(c2ccc(O)cc2)CC1	inactive	
C=C(C)C(=O)OCCCCCCOC(=O)C(=C)C	inactive	
O=C1CCN(c2ccccc2)N1	inactive	
Cl/C(=C\n1cncn1)c1ccc(Cl)cc1Cl	inactive	
COc1cc(C(=O)N2CCCCCCC2)cc(OC)c1OC	inactive	
COC(=O)N[C@H](C(=O)N[C@@H](Cc1ccccc1)[C@@H](O)CN(Cc1ccc(-c2ccccn2)cc1)NC(=O)[C@@H](NC(=O)OC)C(C)(C)C)C(C)(C)C	inactive	
